We go through five compounds from PubChem BioAssay.

Active and inactive are the calls of the source. Unless noted, how the calls were made is not given here.

Assay [1] is described as follows: anti-His antibody binders, primary screen, artefact control for SMM control protein annotation, biochemical, small-molecule microarray, 635 nm fluorescence (AID 1128).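 Further: score merges feature fluorescence with signal-to-noise for each printed compound spot.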 The note with it: anti-His Alexa647 antibody binding, higher = more signal.
In assay [2] the test system is Human papillomavirus type 1a E7 protein (residues 1-88). As to the kind of experiment: HPV1a E7 small-molecule binders, primary screen, biochemical, small-molecule microarray, residues 1-88, 635 nm (AID 1129). Particulars: small-molecule microarray binding, fluorescence 635 nm; higher = more signal.
Assay [3] has as its target Focal adhesion kinase 1 (Homo sapiens) (UniProt Q05397). As to the kind of experiment: small-molecule microarray binders of FAK, primary screen, biochemical, 635/667 nm fluorescence, BSA, DTT (AID 1130).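 Further: composite of spot emission at 667 nm and signal to noise over triplicate slides.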 Particulars: PTK2 binding, 635 nm fluorescence, higher = more signal.
Assay [4] deals with Fibrinogen (Alexa647-labelled). As to the kind of experiment: fibrinogen binders on compound microarrays, profiling panel, artefact control for SMM control-protein annotation, biochemical, small-molecule microarray, 635/667 nm fluorescence (AID 1131).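 Further: z-score merges 667 nm fluorescence with per-spot signal-to-noise over triplicate slides.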 The note with it: fibrinogen-A647 binding fluorescence, higher = more signal.
Assay [5] has as its target Follistatin (Homo sapiens) (UniProt P19883). As to the kind of experiment: follistatin binders on small-molecule microarrays, primary screen, biochemical, small-molecule microarray, 635/667 nm fluorescence (AID 1132). Particulars: FST binding, 635 nm fluorescence, higher = more signal.
Assay [6] addresses Fibroblast growth factor 2 (Homo sapiens) (UniProt P09038). As to the kind of experiment: FGF2 binders on small-molecule microarrays, primary screen, biochemical, small-molecule microarray, 635/667 nm fluorescence (AID 1133). The note with it: small-molecule microarray binding, FGF2, fluorescence 635/667; higher = more signal.
The nature of assay [7]: mitochondrial membrane potential change in A549 cells, profiling panel, cell-based, JC-1 fluorescence, basal, 24 h, 100 nL (AID 1138).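 Further: A549 lung adenocarcinoma cells under basal conditions with no added stimulus; test concentration not given here.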 The note with it: higher = more signal.
Assay [8] relates to Lefty1. As to the kind of experiment: Lefty1 binders on small-molecule microarrays, primary screen, biochemical, small-molecule microarray, 635/667 nm fluorescence (AID 1139). Particulars: small-molecule microarray binding, fluorescence 635/667; higher = more signal.
The subject of assay [9] is wheat germ agglutinin (Triticum aestivum), Alexa647-labelled. As to the kind of experiment: wheat germ agglutinin binders on compound microarrays, profiling panel, artefact control for SMM control-protein annotation, biochemical, small-molecule microarray, 635/667 nm fluorescence (AID 1140).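 Further: score merges 667 nm feature emission with signal to noise over triplicate slides.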 The note with it: WGA-A647 binding, 635 nm fluorescence, higher = more signal.
In assay [10] the target is Luciferin 4-monooxygenase (Photinus pyralis) (UniProt P08659). As to the kind of experiment: firefly luciferase enzyme inhibitors, primary screen, biochemical, luminescence, purified enzyme, 2006 set (AID 1141).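 Further: cell-free assay with purified firefly luciferase at 100 ng per well in PBS; test concentration not given here.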 Particulars: SteadyGlo luminescence, 30 min, higher = more signal, called active from +8 up or from −8 down.
Chain of Luciferin 4-monooxygenase (Photinus pyralis) (P08659 whole entry, looked up): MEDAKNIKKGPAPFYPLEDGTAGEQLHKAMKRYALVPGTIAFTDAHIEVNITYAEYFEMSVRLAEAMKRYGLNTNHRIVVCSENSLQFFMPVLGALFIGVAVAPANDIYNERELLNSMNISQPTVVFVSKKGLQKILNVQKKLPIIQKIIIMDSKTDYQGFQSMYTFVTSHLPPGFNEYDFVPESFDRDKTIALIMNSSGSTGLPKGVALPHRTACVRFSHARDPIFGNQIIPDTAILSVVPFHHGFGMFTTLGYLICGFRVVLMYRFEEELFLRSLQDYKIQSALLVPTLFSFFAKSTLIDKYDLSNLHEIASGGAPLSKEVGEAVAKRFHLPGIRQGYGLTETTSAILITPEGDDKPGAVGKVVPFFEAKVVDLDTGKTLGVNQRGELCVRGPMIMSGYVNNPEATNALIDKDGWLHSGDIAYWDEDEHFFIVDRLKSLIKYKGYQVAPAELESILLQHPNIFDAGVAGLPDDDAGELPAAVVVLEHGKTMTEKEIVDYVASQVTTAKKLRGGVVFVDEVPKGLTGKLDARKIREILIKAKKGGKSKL
The subject of assay [11] is Wnt5a (protein binding on small-molecule microarray). Description: Wnt5a binders on small-molecule microarray, primary screen, biophysical, 635/667 nm fluorescence (AID 1142).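 Further: fluorescence read at 667 nm with signal to noise per printed feature.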 The note with it: 635 nm fluorescence, higher = more signal.
Assay [12] is described as follows: cell viability in Huh7 cells, primary screen, cytotoxicity control for HCV replication inhibitor project, CellTiter-Glo luminescence, basal, 48 h (AID 1143).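 Further: Huh7 hepatoma cells carrying a hepatitis C replication reporter with no stimulus; test concentration not given here.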 The note with it: Huh7 HCV replicon, higher = more signal, called active from +8 up or from −8 down. On the technique in general: Cellular ATP, detected with luciferase, serves as a proxy for viable cell number.

A short description of assay [13]: P. aeruginosa biofilm formation inhibitors, primary screen, PAO1 strain, BacTiter-Glo luminescence, LB-PBS (AID 1144). Particulars: 12 h, higher = more signal.
The nature of assay [14]: CREB reporter modulators without forskolin, primary screen, cell-based, PC12, CRE-LacZ reporter, unstimulated (AID 1145). Particulars: no forskolin, luminescence, 4.5 h, higher = more signal, called active from +8 up or from −8 down.
A short description of assay [15]: CREB reporter modulators under forskolin, primary screen, cell-based, PC12, CRE-LacZ reporter, forskolin-stimulated (AID 1146).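 Further: PC12 cells with 6xCRE LacZ reporter stimulated by forskolin 10 µM; beta-galactosidase reporter signal reflecting CREB driven transcription.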 Particulars: luminescence, 4.5 h, higher = more signal, called active from +8 up or from −8 down.
The target in assay [16] is Streptavidin (Streptomyces avidinii) (UniProt P22629). As to the kind of experiment: streptavidin binders on small-molecule microarray, primary screen, artefact control for SMM compound annotation, biophysical, 635/667 nm fluorescence (AID 1147).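 Further: signal reflects streptavidin binding to arrayed compounds as a control protein.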 Particulars: streptavidin binding, higher = more signal.
Chain of Streptavidin (Streptomyces avidinii) (P22629 whole entry, looked up): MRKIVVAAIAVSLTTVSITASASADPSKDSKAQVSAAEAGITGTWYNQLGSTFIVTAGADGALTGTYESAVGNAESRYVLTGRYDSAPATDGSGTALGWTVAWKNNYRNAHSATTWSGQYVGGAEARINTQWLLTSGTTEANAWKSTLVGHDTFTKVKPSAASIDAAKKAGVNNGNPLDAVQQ
The nature of assay [17]: small-molecule binders of probe aInhba, primary screen, biochemical, small-molecule microarray, 635/667 nm fluorescence (AID 1148).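 Further: score merges 667nm spot fluorescence with signal-to-noise for antibody binding to printed compounds.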 Particulars: higher = more signal.
Assay [18] has as its target Torsin-1A (Homo sapiens) (UniProt O14656). Description: torsin A binders from cell lysate, primary screen, small-molecule microarray, wild-type, 635/667 nm (AID 1149). The note with it: COS7 hTOR1A-WT lysate, 635 nm fluorescence, higher = more signal.
The target is the same in assay [19]. Description: small-molecule binders of mutant TOR1A in lysate, primary screen, cell lysate, small-molecule microarray, COS7 lysate, 635/667 nm fluorescence (AID 1150).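 Further: score pools 667 nm emission and signal to noise measuring lysate protein binding.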 Particulars: COS7 hTOR1A mutant lysate, 635 nm fluorescence, higher = more signal.
The test system of assay [20] is Sonic hedgehog protein (Shh). Description: small-molecule binders of Shh protein, primary screen, biochemical, small-molecule microarray, 635/667 nm fluorescence (AID 1151).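 Further: Shh protein binding to compounds spotted on small-molecule microarray slides; score combines spot fluorescence intensity with signal-to-noise across triplicate slides.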 Particulars: small-molecule microarray binding, 635 nm fluorescence; higher = more signal.

Chain of Focal adhesion kinase 1 (Homo sapiens) (Q05397 whole entry, looked up): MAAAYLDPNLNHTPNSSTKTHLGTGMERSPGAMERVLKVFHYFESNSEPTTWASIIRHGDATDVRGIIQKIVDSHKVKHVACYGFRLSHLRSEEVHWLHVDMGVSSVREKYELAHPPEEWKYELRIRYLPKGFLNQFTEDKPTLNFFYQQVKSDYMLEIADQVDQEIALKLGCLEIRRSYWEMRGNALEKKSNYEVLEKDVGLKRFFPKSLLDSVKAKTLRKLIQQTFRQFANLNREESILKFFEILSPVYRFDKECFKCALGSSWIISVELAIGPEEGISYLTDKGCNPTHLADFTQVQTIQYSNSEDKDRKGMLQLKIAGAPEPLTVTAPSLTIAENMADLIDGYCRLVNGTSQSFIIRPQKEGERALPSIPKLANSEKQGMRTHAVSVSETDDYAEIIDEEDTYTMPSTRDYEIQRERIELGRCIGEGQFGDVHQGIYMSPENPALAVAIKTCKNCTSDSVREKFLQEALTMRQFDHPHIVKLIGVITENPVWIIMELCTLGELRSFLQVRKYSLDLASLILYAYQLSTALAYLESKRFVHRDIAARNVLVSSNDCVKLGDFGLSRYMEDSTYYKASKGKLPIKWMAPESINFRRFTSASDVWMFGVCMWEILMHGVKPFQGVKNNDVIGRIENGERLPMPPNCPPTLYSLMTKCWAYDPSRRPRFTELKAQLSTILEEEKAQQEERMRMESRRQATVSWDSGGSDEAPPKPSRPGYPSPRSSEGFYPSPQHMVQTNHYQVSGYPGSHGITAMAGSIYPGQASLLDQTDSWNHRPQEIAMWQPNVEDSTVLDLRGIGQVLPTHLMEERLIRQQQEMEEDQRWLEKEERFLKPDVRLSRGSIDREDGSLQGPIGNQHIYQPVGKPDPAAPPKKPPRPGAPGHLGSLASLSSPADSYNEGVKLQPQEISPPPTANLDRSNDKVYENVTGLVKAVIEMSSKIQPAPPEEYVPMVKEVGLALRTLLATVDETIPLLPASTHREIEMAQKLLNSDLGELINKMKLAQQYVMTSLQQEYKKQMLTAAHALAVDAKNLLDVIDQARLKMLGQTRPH
Chain of Follistatin (Homo sapiens) (P19883 whole entry, looked up): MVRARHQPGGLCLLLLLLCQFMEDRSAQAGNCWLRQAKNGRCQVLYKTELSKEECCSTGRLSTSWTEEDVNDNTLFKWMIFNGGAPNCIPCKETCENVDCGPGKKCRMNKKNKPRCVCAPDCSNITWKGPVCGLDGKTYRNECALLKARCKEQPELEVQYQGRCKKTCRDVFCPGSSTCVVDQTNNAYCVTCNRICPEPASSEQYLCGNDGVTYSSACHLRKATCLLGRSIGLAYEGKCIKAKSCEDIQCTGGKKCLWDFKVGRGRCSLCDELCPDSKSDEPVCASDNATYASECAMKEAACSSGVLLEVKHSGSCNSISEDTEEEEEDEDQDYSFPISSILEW
Chain of Torsin-1A (Homo sapiens) (O14656 whole entry, looked up): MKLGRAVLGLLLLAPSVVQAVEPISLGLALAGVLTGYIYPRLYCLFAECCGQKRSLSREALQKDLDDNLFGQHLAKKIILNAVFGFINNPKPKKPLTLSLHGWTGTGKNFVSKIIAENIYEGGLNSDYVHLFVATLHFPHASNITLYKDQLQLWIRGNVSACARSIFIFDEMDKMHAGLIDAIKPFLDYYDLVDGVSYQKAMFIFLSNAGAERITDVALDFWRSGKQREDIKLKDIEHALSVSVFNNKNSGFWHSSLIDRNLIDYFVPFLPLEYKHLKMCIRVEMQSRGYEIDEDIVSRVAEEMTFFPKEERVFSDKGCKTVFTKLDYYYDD
Chain of Fibroblast growth factor 2 (Homo sapiens) (P09038 whole entry, looked up): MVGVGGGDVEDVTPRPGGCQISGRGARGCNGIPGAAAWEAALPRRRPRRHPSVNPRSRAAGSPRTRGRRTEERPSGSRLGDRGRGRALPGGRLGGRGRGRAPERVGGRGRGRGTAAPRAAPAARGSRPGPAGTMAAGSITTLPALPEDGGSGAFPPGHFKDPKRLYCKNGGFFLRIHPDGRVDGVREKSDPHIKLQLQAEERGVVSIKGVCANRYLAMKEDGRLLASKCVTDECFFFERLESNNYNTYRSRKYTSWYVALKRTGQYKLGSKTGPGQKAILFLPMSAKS

On to `NC(=O)NCC#Cc1ccc2c(c1)[C@]1(C(=O)N2)[C@H](C(=O)NC[C@H](O)c2ccccc2)[C@H]2C(=O)O[C@H](c3ccccc3)[C@H](c3ccccc3)N2[C@@H]1c1ccccc1OCCO`, for which the composite z-score worked out at 0.441 in [1]; 1.18 in assay [2]; 0.32 in assay [3]; 0.946 in assay [4]; 1.05 in assay [5]; 0.54 in [6]. Further, the composite z-score in assay [8] is 0.28; in assay [9], 0.25; in assay [11] it was -0.0335; in assay [16], -0.0692; in assay [17] it was 0.0471; in [18], -1.05. For the same compound, the composite z-score was 0.92 in assay [19] and 1.82 in [20]. Also, the z-score was -1.17 in assay [7]; 0.649 (inactive) in [10]; -4.25 (inactive) in [12]; -1.09 (inactive) in assay [13]; -0.0246 (inactive) in assay [14]; -0.304 (inactive) in [15].
For `O=C1C2C=CC(C(O)c3ccc(Br)cc3)N(n3cnnc3)C2C(=O)N1Cc1ccccc1` (stereo not given), the composite z-score in [1] came to 0.648; in [2] it was 1.16; in assay [3], 0.407; in assay [4], 0.974; in assay [5] it was 0.722; in assay [6], 0.298. Also, the composite z-score is 0.425 in assay [8]; 1.15 in assay [9]; 0.175 in assay [11]; 1.27 in [16]; -0.0375 in assay [17]; 0.489 in [18]. Moreover, the values for the composite z-score in assay [19] and in assay [20] were 1.05 and 0.232, respectively. For the same compound, the z-score in [7] is -0.901; in assay [10], 1.66 (inactive); in assay [12], 0.245 (inactive); in assay [13], 0.913 (inactive); in assay [14], 0.127 (inactive); in [15], 1.03 (inactive).
With `O=C(NCC(O)CO)[C@]1(CCS(=O)(=O)c2ccccc2)N=C(c2ccc(OCCCO)cc2)O[C@@H]1c1ccccc1` (stereo not given in full), the composite z-score in assay [1] is 1.14; in assay [2] it was 1.27; in assay [3], 0.516; in [4] it was 0.976; in assay [5], 0.866; in assay [6], -0.702. Also, the composite z-score in assay [8] was -1.11; in assay [9], 1.54; in assay [11], 0.299; in [16], 1.03; in assay [17], -0.0567; in [18], 0.499. For the same compound, the composite z-score in assay [19] is 1.48; in [20] it was -1.05. Further, the z-score in [7] was 0.439; in [10], 0.0334 (inactive); in assay [12] it was -0.084 (inactive); in assay [13], 0.295 (inactive); in assay [14], 0.596 (inactive); in assay [15], -0.0842 (inactive).
Turning to `C=CCNC(=O)[C@@H]1[C@H]2C(=O)O[C@H](c3ccccc3)[C@H](c3ccccc3)N2[C@H](c2ccccc2OCCO)[C@@]12C(=O)N(C(=O)OCCOC)c1ccc(C#CCC(C(=O)OC)C(=O)OC)cc12`, the composite z-score in [1] came to 1.39; in assay [2], 1.23; in assay [3], 1.25; in assay [4], 0.896; in [5], 1.04; in assay [6], 1.42. Also, the composite z-score in [8] is 1.11; in assay [9], 1.12; in assay [11], 0.978; in assay [16], 1.63; in assay [17] it was 0.86; in [18], 0.612. In addition, the figures for the composite z-score in assay [19] and in [20] were 1.56 and 2.04, respectively. The z-score in [7] is -0.453; in assay [10], 0.112 (inactive); in assay [12], -5.68 (inactive); in assay [13] it was 0.0376 (inactive); in assay [14] it was -0.195 (inactive); in assay [15], -0.569 (inactive).
On to `COCCCNC(=O)[C@@]1(Sc2ccc(C)cc2)CC(=O)N(Cc2ccccc2)[C@@H]1c1ccc(CO)cc1`, for which the composite z-score in assay [1] is 0.068; in assay [2], -0.277; in assay [3] it was -0.166; in [4], -1.56; in [5], -0.489; in assay [6] it was -0.236. Further, the composite z-score in [8] is -1.03; in assay [9], -0.4; in [11], -0.114; in assay [16] it was -0.82; in [17], -0.0193; in [18], 0.366. For the same compound, the figures for the composite z-score in assay [19] and in [20] were -0.607 and -0.168, respectively. Besides, the z-score is -0.0602 in assay [7]; 0.542 (inactive) in assay [10]; 0.101 (inactive) in [12]; -0.578 (inactive) in assay [13]; -0.438 (inactive) in assay [14]; 0.579 (inactive) in assay [15].
